Assay outcomes from PubChem.
DT40 TDP1 no CPT: qHTS for Inhibitors of human tyrosyl-DNA phosphodiesterase 1 (TDP1): qHTS in cells in absence of CPT; AID 686978, 2013; Potency, µM (series often up to 46.2 µM), for the others: at the top dose activity change, negative = growth inhibition, hits mostly inhibitors; DT40 Tdp1-/- hTDP1 cells, no CPT, ATP luminescence, 48 h; 420,000 tested, 15% active; also: nearly all actives have a fitted effect of over 55% in size
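Readout: luminescence from CellTiter-Glo after 30 min in the dark at RT. Cells: DT40 Tdp1-/- with stable hTDP1, 400/well. Exposure: compounds alone, ≥48 hr, 37 °C.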
Gal4-VP16 FLuc: Gal4-VP16 reporter inhibition counter-screen. Potency, µM (titrated, usually from 53.6 µM), for inactives: at the top dose activity, negative = inhibition, most hits filed as inhibitors. 310,000 tested, 3.5% active. Drosophila S2 Gal4-VP16 UAS-luciferase, luminescence, 20 h;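 also: Gal4-VP16 expression switched on by copper sulfate through the metallothionein promoter; nearly all actives have a fitted effect of over 50% in size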
TDP1 cell CPT: growth inhibition of DT40 Tdp1-/-;hTDP1 cells with camptothecin (screen for TDP1 inhibitors); chicken DT40 Tdp1-/-;hTDP1 cells + 20 nM CPT, ATP luminescence, 48 h; Potency, µM (series often up to 46.2 µM), inactives show at the highest dose activity change, negative = growth inhibition, hits mostly inhibitors; 420,000 tested, 12% active; AID 686979; also: nearly all actives have a fitted effect of over 55% in size
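Cell growth measured by CellTiter-Glo luminescence after a minimum 48 h, 37 C compound exposure with 20 nM CPT in Tdp1-knockout DT40 cells stably expressing hTDP1, seeded 400/well; qHTS titration format.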
ALOX12 inh: inhibitors of human 12S-lipoxygenase ALOX12; AID 1671190; purified 12hLO, xylenol orange hydroperoxide absorbance; Potency, µM (highest dose often 108 µM), inactives show at the top dose activity change, negative = inhibition, hits mostly inhibitors; 580,000 tested, 1.1% active
Target sequence (P18054 whole entry, looked up): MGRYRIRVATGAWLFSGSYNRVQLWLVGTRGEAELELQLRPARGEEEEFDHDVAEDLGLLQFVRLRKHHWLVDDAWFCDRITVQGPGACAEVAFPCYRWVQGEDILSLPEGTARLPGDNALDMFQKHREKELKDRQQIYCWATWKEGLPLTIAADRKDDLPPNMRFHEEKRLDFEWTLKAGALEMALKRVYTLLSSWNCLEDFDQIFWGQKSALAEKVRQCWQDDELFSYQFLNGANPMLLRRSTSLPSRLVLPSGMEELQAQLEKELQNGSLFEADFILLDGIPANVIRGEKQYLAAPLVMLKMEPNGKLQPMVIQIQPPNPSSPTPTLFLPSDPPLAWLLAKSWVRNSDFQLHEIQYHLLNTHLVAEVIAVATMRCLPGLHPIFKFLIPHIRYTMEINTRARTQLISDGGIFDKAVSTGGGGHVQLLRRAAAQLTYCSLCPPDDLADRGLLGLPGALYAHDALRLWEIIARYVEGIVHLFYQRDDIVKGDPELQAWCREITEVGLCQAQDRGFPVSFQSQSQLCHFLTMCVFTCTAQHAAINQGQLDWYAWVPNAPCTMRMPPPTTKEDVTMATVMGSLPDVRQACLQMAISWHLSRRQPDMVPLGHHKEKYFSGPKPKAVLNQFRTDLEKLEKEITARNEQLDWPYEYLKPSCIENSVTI
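Purified human 12hLO (150 nM final) in 25 mM Hepes, 0.01% Triton X-100, pH 7.0 was preincubated 15 min at room temperature with compound. Then 40 uM arachidonic acid was added, 30 min. Hydroperoxide was read by Fe-XO absorbance ratio 573/405 nm.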
ELG1 DNA repair: blocks ELG1-dependent DNA repair in HEK293T cells; HEK293T ELG1-luciferase reporter, luminescence, 16 h; DNA damage induced by 5-fluorouridine; Potency, µM (doses to about 46.1 µM), for inactives: at the highest dose activity change, negative = inhibition, hits mostly inhibitors; 330,000 tested, 2.3% active; AID 504467; also: nearly all actives have a fitted effect of over 55% in size
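DMSO vehicle served as the neutral condition. Each well held 2,000 cells given 5-fluorouridine plus compound; after 16 hr at 37 °C/5% CO2, ONE-Glo was added and luciferase measured 30 min later.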
RORgamma inh: blocks mouse ROR gamma transcriptional activity | P51450 | Drosophila S2 Gal4-RORgamma UAS-luciferase reporter, 20 h | Potency, µM (top dose mostly 53.6 µM), for inactives: at the highest dose activity change, negative = inhibition, most hits filed as inhibitors | 310,000 tested, 5.4% active; also: nearly all actives have a fitted effect of over 60% in size
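Drosophila S2 cells stably expressing Gal4-DBD/mouse RORγ fusion under metallothionein promoter plus UAS-luciferase; compound 1 h, then 700 uM CuSO4 induction for 20 h at ambient temperature; inhibition read as reduced luminescence.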
* marks the source's active call; other numbers are inactive results; ? = inconclusive; nt = no result shown; [ ] = remark or other dose. Compounds with a hit are over-represented: about 15% of the library has one in this group of screens. Calls follow the shape of the dose curve; as a rule, active = well fitted curve in the direction sought with a large enough effect; inconclusive = small, poorly fitted or top-dose-only effect, or another doubt; inactive = no such curve, though single readings can be large; an effect the other way counts as inactive or inconclusive. % is scaled to controls: 0 for no effect and ±100 for the full control effect; potency is read from the fitted curve at half-maximal effect.

SMILES	DT40 TDP1 no CPT	Gal4-VP16 FLuc	TDP1 cell CPT	ALOX12 inh	ELG1 DNA repair	RORgamma inh
COc1cccc(-c2oc3c(c2C#CC2(N)CCCCC2)C(O)CCC3)c1 (centres undefined)	18µM*	nt	18µM*	?	nt	nt
COc1ccc2[nH]c3c(=O)n(CCCCC(=O)NCCN4CCCC4)c(=S)[nH]c3c2c1	2%	1%	7%	14µM*	-2%	?
CN(C)CCCN(C(=O)c1ccco1)c1nc(-c2ccc(Cl)cc2)cs1	?	?	?	?	6%	-2%
O=C(c1ccccc1Oc1ccccc1)N1CCN(c2ccccc2F)CC1	16µM*	4%	18µM*	-2%	-21%	2%
CC(=O)c1ccc(NC(=O)N[C@@H]2C=C(C(=O)NCCC(N)=O)C[C@@H](O)[C@@H]2O)cc1	nt	nt	nt	19%[176 µM]	nt	nt
Cc1ccc(O)c(CNc2ccccn2)c1	-20%	-23%	4%	-15%	?	31%
CCOC(=O)[C@]12CCCC=C1N(Cc1ccc3c(c1)OCO3)C(=O)[C@H](CC(=O)NCc1ccc(OC)c(OC)c1)C2	?	nt	?	-1%	nt	nt
COc1ccc(Cl)cc1NC(=O)CN(C)C(=O)c1ccc2c(c1)CC(c1ccccc1)OC2=O (centres undefined)	16µM*	nt	15µM*	150%	?	nt
CCc1cccc2cc(C(=O)O)[nH]c12	nt	nt	nt	-36%	nt	nt
CCn1c(=O)c2ccccc2n(CC(=O)Nc2cnc3ccccc3c2)c1=O	nt	nt	nt	-10%	nt	nt
Cc1nocc1C(=O)N1C[C@@H](COc2ccccc2)[C@H](C(N)=O)C1	nt	nt	nt	29%	nt	nt
COc1ccc(N2CC(O)(c3ccc(OC(F)F)cc3)[N+]3=C2CCCC3)cc1 (centres undefined)	?	-11%	16µM*	43%	5%	7%
O=C(c1ccoc1)N(Cc1cccs1)C1CC1	nt	nt	nt	8%	nt	nt
CC(C)c1noc(COc2ccc(C(=O)NC3CCCC3)cc2)n1	nt	nt	nt	22%	nt	nt
Cc1ccc2c(ccn2CCC(=O)Nc2nnc(C3CC3)s2)c1	nt	nt	nt	-1%	nt	nt
COc1cccc(C(C)(O)c2nc(-c3cnc4ccccc4c3)cs2)c1 (centres undefined)	18µM*	nt	16µM*	0%	nt	nt
COCCN1CCC(N2CCN(C(=O)c3ccc(F)c(F)c3)CC2)C1=O (centres undefined)	nt	nt	nt	39%	nt	nt
Cn1cc(CNC(=O)c2cc(-c3ccccc3)nc3ccc(Br)cc23)cn1	?	?	-5%	8%	-2%	-9%
CC(/C=C/c1ccc2c(c1)OCO2)=N/NC(=O)c1ccncc1	-23%	18µM*	-6%	6%	3%	5.6µM*
Cc1cc(C(=O)CCl)c(C)n1Cc1ccco1	2.6µM*	18µM*	2.6µM*	-7%	?	7.9µM*
CCc1cc(=O)oc2cc(C)cc(OCC(=O)N3CCC(C(=O)NC(C)C)(c4ccccc4)CC3)c12	21µM*	5%	23µM*	11%	?	34%
CCNC(=O)NC(=O)COc1ccc2ccc(=O)oc2c1	nt	nt	nt	-27%	nt	nt
COc1ccccc1OCc1cc(C(=O)NCc2cccc(C)c2)n[nH]1	nt	nt	nt	78%	nt	nt
CC(=O)N(O)c1ccc(/C=C2\C=Cc3ccccc32)cc1	3.2µM*	nt	1.4µM*	nt	nt	nt
CCn1c(C)nc2cc(C(=O)n3cc(C(=O)c4cc(F)ccc4O)cn3)ccc21	nt	11%	nt	nt	6%	?
SMILES	DT40 TDP1 no CPT	Gal4-VP16 FLuc	TDP1 cell CPT	ALOX12 inh	ELG1 DNA repair	RORgamma inh
Cn1c(CCNC(=O)C2CCN(c3cn[nH]c(=O)c3)C2)nc2ccccc21 (centres undefined)	nt	nt	nt	60%	nt	nt
COc1cc(/C=N/NC(=O)c2cc(-c3ccccc3)sc2N)cc(OC)c1OC	16µM*	1%	16µM*	0%	23µM*	14%
COc1ccc(N=C2C(=Nc3ccc(OC)cc3)N(c3ccc(OC)cc3)C(=S)N2c2ccccc2)cc1	18µM*	23%	21µM*	10%[57.4 µM]	?	14%
Cc1cc(C)c(-n2[nH]nnc2=S)c(C)c1	-27%	-18%	?	11µM*	-1%	-43%
CCc1cccc2c(C(=O)C(=O)Nc3ccc4c(c3)OCCO4)c[nH]c12	nt	nt	nt	27%	nt	nt
CCN(CC(=O)Nc1c(F)cccc1F)C(=O)c1cccc(S(=O)(=O)N2CCCc3ccccc32)c1	16µM*	nt	?	298%	nt	nt
O=C(CN1CCOCC1)Nc1nc(-c2ccccc2)cs1	?	20%	-11%	0%	-8%	8%
Cc1ccc(C)c(S(=O)(=O)N2CCN(C(=O)NC(C)CCc3ccccc3)CC2)c1 (centres undefined)	nt	nt	nt	-16%	nt	nt
CC1=NN(C(=O)c2ccccc2Br)C(O)(c2ccc(Cl)cc2)C1 (centres undefined)	-24%	8.9µM*	2%	0%	-5%	4µM*
O=C(NC1CCN(c2cc(-c3ccccc3)[nH]n2)CC1)c1cnccn1	nt	nt	nt	51%	nt	nt
CN(C)c1ccc(C(=O)/C=C/c2ccc(Br)cc2)cc1	?	7%	-19%	-4%	?	?
COc1cc(S(=O)(=O)Nc2ccccc2)ccc1N=Cc1c(C)[nH]n(-c2ccc(C)cc2)c1=O	nt	-10%	nt	nt	?	43%
CC(C)c1ccccc1-n1c(-c2cccnc2)n[nH]c1=S	-19%	-28%	-16%	?	25%	?
